This is part of a sample that, as a whole, favours compounds with a hit. Of some 79,000 tested, about 15% had one in any assay. No stated cut-off is given here; in the data, active means growth inhibition above about 70%; inactive means the rest.
Legend:
[1] = NCI Yeast Anticancer Drug Screen. Data for the rad50 strain (AID 155);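 further: 0% = growth of vehicle-only cultures of the same strain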; conditions: S. cerevisiae rad50 strain growth inhibition; at 50.0 µM; active compounds read high
Outline: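 Relative growth inhibition (compound vs vehicle) was measured in yeast with a defined repair-gene alteration.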

[2] = NCI Yeast Anticancer Drug Screen. Data for the mec2-1 strain (AID 157); conditions: S. cerevisiae mec2-1 strain, at 50.0 µM, active compounds read high
Outline: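 mec2-1 yeast strain, carrying an alteration in DNA damage repair or cell cycle control, was exposed to compounds; growth inhibition was measured relative to vehicle-treated controls.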

[3] = NCI Yeast Anticancer Drug Screen. Data for the sgs1 mgt1 strain (AID 161);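 further: 0% = growth of cultures given vehicle only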; conditions: S. cerevisiae sgs1 mgt1 strain, at 50.0 µM, active compounds read high
Outline: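 Growth of a repair-deficient yeast mutant was monitored after compound treatment and expressed as inhibition relative to vehicle-treated cultures.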

[4] = NCI Yeast Anticancer Drug Screen. Data for the cln2 rad14 strain (AID 165);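 further: 0% = growth equal to vehicle treated cultures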; conditions: S. cerevisiae cln2 rad14 strain, at 50.0 µM, active compounds read high
Outline: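 Yeast carrying cln2 and rad14 alterations (cell cycle control and DNA damage repair) were exposed to compounds. Growth inhibition was measured against vehicle-treated controls.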

[5] = NCI Yeast Anticancer Drug Screen. Data for the bub3 strain (AID 167); conditions: S. cerevisiae bub3 mutant strain, at 50.0 µM, active compounds read high
Outline: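 Screening used yeast with an engineered genetic alteration affecting cell cycle control. Compound-exposed cultures were compared with vehicle cultures, and reduced growth was taken as inhibition.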

[6] = NCI Yeast Anticancer Drug Screen. Data for the mlh1 rad18 strain (AID 175); conditions: S. cerevisiae mlh1 rad18 strain growth inhibition; at 50.0 µM; active compounds read high
Outline: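 Growth inhibition of the yeast strain was measured after compound exposure and expressed relative to vehicle-treated controls. The strain carries defined defects in DNA damage repair.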

Measured: growth inhibition

COc1ccc2nc(C)c3c(c2c1)C(=O)N(CCCN1CCN(CCCN2C(=O)c4c(C)nc5ccc(OC)cc5c4C2=O)CC1)C3=O
inactive: [1] 0.6% | [2] 9.4% | [3] -7.5% | [4] -25.4% | [5] 2.15% | [6] 36.5%

O=C(Cc1nc2ccc(Cl)cc2[nH]c1=O)c1ccncc1
inactive: [1] -2.8% | [2] -11.6% | [3] -3.55% | [4] 8.1% | [5] -24.1% | [6] 20.8%

O=C(CCCCCC(=O)N1CC(CCl)c2ccc([N+](=O)[O-])cc21)N1CC(CCl)c2ccc([N+](=O)[O-])cc21 (stereo not given)
inactive: [1] -28.8% | [2] -39.8% | [3] -15.6% | [4] -4.5% | [5] -2.9% | [6] -55.4%

CCCCCCCCCc1ccc(OC(=O)CCC)cc1
inactive: [1] 2.4% | [2] -22.6% | [3] -15.1% | [4] -50% | [5] -2.95% | [6] 20.7%

O=c1[nH]cc(CNC2CCCCC2)c(=O)[nH]1
inactive: [1] 21.5% | [2] -9.35% | [3] 7.65% | [4] -0.2% | [5] 4.6% | [6] 8.2%

N#Cc1c(N)ncn1C1OC(CO)C(O)C1O (stereo not given)
inactive: [1] -17.6% | [2] -7.6% | [3] -20.9% | [4] -16.3% | [5] 0.15% | [6] -13.3%

N=C(N)c1cc(Cl)c(OCc2ccccc2)c(Cl)c1
inactive: [1] 9.7% | [2] -12.7% | [3] 1.15% | [4] -10.7% | [5] 3.85% | [6] 12.8%

CCN(CC)CCCNc1[nH]ncc2c(C)c3nc4ccccc4c3cc12
inactive: [1] 14.1% | [2] -10.2% | [3] 14.7% | [4] 10.1% | [5] 9.4% | [6] -4.05%

CCCCCCCNC(C)=O
inactive: [1] 14.1% | [2] 15.5% | [3] 3.6% | [4] 10.1% | [5] -0.7% | [6] -5%

CC1(C)CCNc2ccccc2S1
inactive: [1] -0.55% | [2] 1.7% | [3] 2.05% | [4] -25.9% | [5] -11.1% | [6] -14.6%

Cn1nc(-c2ccccc2)c(N=[N+]=[N-])cc1=O
inactive: [1] -18.1% | [2] 14.6% | [3] -41.3% | [4] -11.9% | [5] -10.9% | [6] -34.6%

CCOC(=O)C(C)(C(=O)OCC)n1cnc2c1c(=O)n(C)c(=O)n2C
inactive: [1] 8.05% | [2] -7.6% | [3] -12.6% | [4] 9.8% | [5] 10.8% | [6] 4.8%

CCC(=O)NCC(=O)O
inactive: [1] -4.15% | [2] -10.6% | [3] -16.1% | [4] 0.3% | [5] 8.15% | [6] -6.15%

Cc1nc(Cl)c2cnccn12
inactive: [1] -4.2% | [2] -1.85% | [3] 7.8% | [4] -37.5% | [5] -1.25% | [6] 0.2%

O.O.[Cu+2].[Cu+2].[NH-]CCC(=O)[N-]C(Cc1cnc[nH]1)C(=O)O.[NH-]CCC(=O)[N-]C(Cc1cnc[nH]1)C(=O)O (stereo not given)
inactive: [1] -26.1% | [2] 5.8% | [3] 0.95% | [4] 31.8% | [5] 6.35% | [6] 11.8%

CN(CO)N=Nc1ccc(C(F)(F)F)cc1
inactive: [1] -6.05% | [2] -0.65% | [3] -10% | [4] -14.2% | [5] 13.2% | [6] 19.8%

CC(=O)NC(CCCNC(=O)N(CCCl)N=O)C(=O)NCc1ccccc1 (stereo not given)
inactive: [1] -1.85% | [2] -16.5% | [3] 1.75% | [4] 23.3% | [5] 2.65% | [6] -13.6%

O=C(O)c1c(CC(Cc2ccc3c(c2)CCCC3)C(=O)O)ccc2c1CCCC2 (stereo not given)
inactive: [1] 46.3% | [2] 23.6% | [3] 9.8% | [4] 11.8% | [5] 40.9% | [6] 56.7%

CC/C(=C\c1ccc(NC(C)=O)cc1)c1ccncc1
inactive: [1] -5.6% | [2] -16.6% | [3] 7.2% | [4] -0.85% | [5] -12.8% | [6] -4.6%

O=c1ccn(-c2ccccn2)c(=O)n1-c1ccccn1
inactive: [1] 18.9% | [2] -15.9% | [3] 2.95% | [4] 24.3% | [5] -6.35% | [6] -31.8%

From PubChem BioAssay (NCI)
